Rows were chosen to be rich in hits. Some 2.5% of all compounds tested hit in one or more screens of this group.
Cruzain inh noDet: qHTS Assay for Promiscuous and Specific Inhibitors of Cruzain (without detergent) | Cruzipain (Trypanosoma cruzi), P25779 | purified cruzain, Z-FR-AMC fluorescence, no detergent | Potency, µM, for the others: max response, negative = inhibition, most hits filed as inhibitors | 200,000 compounds, 2.3% hits | AID 1476, 2009;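 also: plate controls were enzyme without inhibitor for no effect and buffer without enzyme for full effect; nearly all actives have a fitted effect of over 40% in size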
Target sequence (P25779 123-467 limits assumed): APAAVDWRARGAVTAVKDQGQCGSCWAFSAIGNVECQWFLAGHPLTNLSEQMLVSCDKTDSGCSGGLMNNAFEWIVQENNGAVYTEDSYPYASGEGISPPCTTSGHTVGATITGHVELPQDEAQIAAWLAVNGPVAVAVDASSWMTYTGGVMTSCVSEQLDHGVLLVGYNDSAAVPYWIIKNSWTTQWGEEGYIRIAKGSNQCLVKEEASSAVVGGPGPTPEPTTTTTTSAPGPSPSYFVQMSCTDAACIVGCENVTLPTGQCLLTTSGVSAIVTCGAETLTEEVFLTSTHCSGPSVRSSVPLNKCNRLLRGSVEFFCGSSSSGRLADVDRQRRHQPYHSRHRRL
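Purified cruzain at 1.5 nM, pre-incubated 15 min with compound at room temperature in 100 mM sodium acetate pH 5.5, 5 mM DTT, 0.00005% Triton X-100. Reaction started with 2 uM Z-FR-AMC; AMC fluorescence increase over 60 s gives rate.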
Cruzain Triton: qHTS Assay for Promiscuous and Specific Inhibitors of Cruzain (with detergent) | Cruzipain (Trypanosoma cruzi), P25779 | purified cruzain, Z-FR-AMC fluorescence, 0.01% Triton | Potency, µM, without a hit: max response, negative = inhibition, hits mostly inhibitors | 200,000 compounds, 0.43% hits;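 also: plate controls were neutral wells for no effect and buffer without enzyme for full effect; nearly all actives have a fitted effect of over 40% in size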
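15 min RT preincubation of 1.5 nM cruzain with compound, then 2 uM Z-FR-AMC added; kinetic AMC fluorescence, 60 s delta. Triton X-100 0.01%, pH 5.5.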
The depositor's hits bear a star; ? = inconclusive. Calls follow the shape of the dose curve; as a rule, active = well fitted curve in the direction sought with a large enough effect; inconclusive = small, poorly fitted or top-dose-only effect, or another doubt; inactive = no such curve, though single readings can be large; an effect the other way counts as inactive or inconclusive. Potency is read from the fitted curve at half-maximal effect.

SMILES	Cruzain inh noDet	Cruzain Triton
CC1CCN(S(=O)(=O)c2cn(CC(=O)Nc3cccc(C(F)(F)F)c3)c(=O)c3ccccc23)CC1	?	-5.1%
COc1ccc(/C=C/C(=O)Nc2ccc(-n3nncc3-c3ccc(OC)c(OC)c3)cc2)cc1OC	?	-14.7%
Cc1ccc(NC(=O)CN2C(=O)S/C(=C\C(=O)Nc3ccc(Cl)cc3)C2=O)cc1	10µM*	0.1%
COc1ccc(NC(=O)CSc2ccc3c4c(cccc24)C(=O)c2ccccc2-3)cc1	12.6µM*	4.0%
Cc1ccc(CNC(=O)CCCN2C(=O)CCn3nc(-c4cccn4C)cc32)cc1	?	-1.2%
O=C(NC(=S)NCc1ccc(-c2nc3ccccc3s2)cc1)c1ccco1	?	-2.5%
CCOC(=O)c1ccc(N2C(=O)c3[nH]nc(-c4ccccc4)c3C2c2ccc(CC)cc2)cc1 (configuration not stated)	12.6µM*	-3.6%
COc1cc(NC(=O)COC(=O)CNS(=O)(=O)c2ccc(F)c(F)c2F)cc(OC)c1	25.1µM*	28.2µM*
Cc1cccc(C2=NN(c3ccc(Br)cc3)[C@@H](C(=O)N3CCOC3=O)[C@@H]2c2ccc(F)cc2)c1	17.8µM*	-14.2%
COc1ccc(CCNC(=O)c2ccc3c(c2)nc2n3CCOC2)cc1OC	-0.4%	0.5%
Cc1ccc(-n2ncc3c(=O)n(CC(=O)Nc4cccc(Cl)c4)cnc32)cc1C	15.8µM*	-6.5%
Cc1cc(N=Cc2c(CO)cnc(C)c2O)c(N=Cc2c(CO)cnc(C)c2O)cc1C.[Zn]	?	-12.2%
O=C(NCCCc1nc2ccccc2n1Cc1ccc(Cl)cc1Cl)c1ccco1	23.6%	-10.1%
Cc1cc(C)c2c(=O)cc(C(=O)Nc3sc4c(c3C(=O)NCc3cccnc3)CCCC4)oc2c1	-2.9%	-1.6%
COc1ccc(C(=O)Nc2ccc3c(c2)CCCN3S(=O)(=O)c2ccc(C)cc2)cc1	?	-2.7%
O=C(NCc1cccc(F)c1)c1ccc(N2C(=O)Cn3c(cc4sccc43)C2=O)cc1	25.1µM*	-6.6%
CSc1ccc(C(=O)Nc2ccc(-c3nc4ccccc4s3)c(O)c2)cc1	2.0%	1.2%
Cc1nc2ccccc2cc1C[N+]12CN3CN(CN(C3)C1)C2	-7.8%	3.3%
COc1ccc(NC(=O)/C(=C\c2ccc(OS(=O)(=O)c3ccc(C)cc3)cc2)NC(=O)c2ccccc2)cc1	7.94µM*	2.6%
CCOC(=O)C1=C(N)Oc2ccc(Br)cc2[C@@H]1[C@@H](C#N)C(=O)OCC	-10.2%	1.6%
O=C(Nc1nccs1)C1CCCN(S(=O)(=O)c2cccc3cccnc23)C1 (configuration not stated)	3.2%	1.0%
Clc1ccccc1CNCCCSc1nnnn1-c1ccccc1	-7.6%	-1.2%
Cc1ccccc1Nc1oc(-c2ccccc2)nc1-c1ccccc1	-9.4%	0.4%
COc1ccccc1/C=C(/CC(=O)NCc1ccc2c(c1)OCO2)c1nc2ccccc2s1	15.8µM*	-4.0%
Cc1ccc(NC(=O)Cn2cc3c(n2)CCCC3)cc1Cl	-4.9%	-4.9%
SMILES	Cruzain inh noDet	Cruzain Triton
Cc1ccc(SCc2ccc(C(=O)Nc3cccc([N+](=O)[O-])c3)cc2)cc1	20µM*	4.8%
CCOc1cc(NC(=S)Nc2ccccc2)c(OCC)cc1NC(=O)c1ccc(OC)cc1	15.8µM*	-2.8%
Cc1ccc(NC(=O)CCC(=O)N2CCSc3ccccc32)cc1Cl	3.5%	-6.2%
Cc1ccc(-c2csc(C3C(N)=NC(S)=C(C#N)C34CCCCC4)n2)cc1 (configuration not stated)	15.8µM*	-9.3%
CN(c1ccc(F)cc1)S(=O)(=O)N1CCCC(C(=O)NCCc2ccccc2)C1 (configuration not stated)	6.4%	-1.2%
CCCC1=Nc2cc(C(=O)NCCc3ccc(OCC)cc3)ccc2Sc2ccccc21	?	-2.1%
COCC(C)NC(=O)CSc1nc2ccccc2n1CCc1ccccc1 (configuration not stated)	9.8%	0.3%
COc1ccc(C)cc1NC(=O)CN1CCN(S(=O)(=O)c2ccc(Cl)cc2)CC1	24.7%	-1.6%
CCc1cccc(NC(=O)CC2Oc3ccc(C)cc3NC2=O)c1 (configuration not stated)	5.4%	1.8%
CCc1ccc2[nH]c(=O)c(CN(Cc3ccccc3)Cc3nnnn3Cc3ccco3)cc2c1	5.9%	-11.6%
O=C(Nc1nnc(CCS(=O)(=O)c2ccc(Br)cc2)s1)c1ccc([N+](=O)[O-])cc1	5.01µM*	4.7%
O=C1N=C(N2CCOCC2)S/C1=C\c1ccc(-c2ccccc2Cl)o1	31.6µM*	-27.3%
N#Cc1ccc(C23CC4(C2)[C@H](CN(Cc2ccc(-c5ccccc5)cc2)[C@@H]4c2ccccc2)C3c2ccccc2)cc1 (some centres not stated)	12.6µM*	-4.2%
CCC1=C2CC[C@H]3C(=O)N(C)C(=O)[C@H]3[C@H]2[C@@]2(Cc3ccccc3)C(=NCCc3c[nH]c4ccccc34)OC(=O)N2C1=O	?	-4.3%
C=Cc1ccc(Cn2c(C(=O)O)c(CNC3CCCCC3)c3ccc(C)cc32)cc1	-12.7%	-1.4%
COC(=O)c1ccc(C(C(=O)NC2CCCCC2)N(CCc2ccccc2)C(=O)Cc2cccs2)cc1 (configuration not stated)	12.6µM*	0.1%
CCc1ccccc1NC(=O)Cn1nnc(C(=O)Nc2ccc(OC)c(OC)c2)c1N	13.8%	-0.2%
COc1ccccc1/C=N/NC(=O)C1=NNC(c2ccccc2)(c2ccccc2)C1	15.8µM*	-9.6%
O=C(c1cccc(C(=O)N2CCN(c3ncccn3)CC2)c1)N1CCN(c2ncccn2)CC1	-6.6%	5.7%
O=C(c1ccc2c(c1)OCO2)c1cn(Cc2ccc(Cl)cc2)c2ccc(F)cc2c1=O	25.1µM*	-2.7%
CCC(Cc1ccccc1)NC(=O)c1ccc2nc(N3CCC(C)CC3)sc2c1 (configuration not stated)	1.2%	-2.2%
CC(=O)c1cccc(S(=O)(=O)N2CCN(c3nc4cc(C)cc(C)c4cc3C#N)CC2)c1	15.8µM*	-1.1%
O=C(/C=C\c1ccco1)Nc1nc(-c2ccccc2)cs1	10.2%	0.6%
CN(C)c1ccc(C2(c3ccc(N(C)C)cc3)OC(=O)c3cc(N(C)C)ccc32)cc1	25.1µM*	-5.2%
COC(=O)c1cc2oc3ccccc3c2n1CC(=O)Nc1cc(OC)cc(OC)c1	-10.4%	-5.4%
SMILES	Cruzain inh noDet	Cruzain Triton
COCCCNS(=O)(=O)c1ccc(N2CCCCS2(=O)=O)cc1	3.7%	-0.7%
Cc1nnc(SCc2ccc(Cl)cc2)c2cc3occc3n12	?	-5.0%
CC(=O)Nc1cc(C(=O)NCc2ccc(C)cc2)ccc1S(=O)(=O)c1ccc(Cl)cc1	-4.7%	1.0%
CCc1ccccc1Nc1sc(C(=O)c2cccc(OC)c2)c(N)c1S(=O)(=O)c1ccccc1	7.94µM*	-5.0%
O=C(c1ccc2c(c1)N(Cc1cccc(Cl)c1)C(=O)c1ccccc1S2(=O)=O)N1CCN(c2cccc(C(F)(F)F)c2)CC1	5.01µM*	-1.8%
O=C(O)c1c(Cl)c(Cl)c(Cl)c(Cl)c1-c1c2cc(I)c(=O)c(I)c-2oc2c(I)c(O)c(I)cc12	-28.2%	12.6µM*
COc1ccc(C(=O)Nn2c(SCC(=O)c3ccccc3)nc3ccccc3c2=O)cc1	?	-4.3%
c1ccc(SCCSc2ccccc2)cc1	-4.1%	-0.2%
CC(=O)Nc1ccc(S(=O)(=O)Nc2cc(-c3cn4ccccc4n3)ccc2C)cc1	4.9%	-2.1%
C=CCn1c(=O)c2ccc(C(=O)NCc3ccccc3)cc2n(Cc2ccc(Cl)cc2)c1=O	-27.5%	-3.6%

Screening data from PubChem BioAssay.
